As a reminder, the inhibition is the relative decrease from the control value, in per cent.

One experiment deals with Hexose transporter 1 (Plasmodium falciparum) (UniProt O97467). Nature of the experiment: ST_JUDE_LEISH: Cytotoxicity at 2uM final concentration against transgenic Leishmania Mexicana promastigotes LmPfHT that are glucose transport deficient and complemented with the Plasmodium falciparum hexose transporter. Activity is measured by DNA content using SYBR green in vitro. It counts as functional.
As to `Cc1cc(=O)[nH]c(-n2nc(C)cc2NC(=O)C2(c3ccc(Cl)cc3)CCCC2)n1`, the inhibition came to 66.3%.

For `COc1ccc(CN(C)CCCc2ccc(NC(=O)c3cc4ccccc4[nH]3)cc2)cc1OC`, the inhibition worked out at 1.65%.

`CC(C)COc1ccc(Cl)cc1Cc1nc(-c2nc3cccc(CN4CCN(C)CC4)c3[nH]2)cs1`: the inhibition stood at 0.77%.

As to `Cc1cc(-c2ccc3occ(CCN)c3c2)cnc1N`, the inhibition was 0.86%.

For `N=c1n(CCN2CCCC2)c2ccccc2n1CC(O)c1ccc(Cl)c(Cl)c1` (stereo not drawn), the inhibition amounted to 1.57%.

For the compound `Cc1cc(N(C)C2CCN(C)C2)nc(Nc2ccc(Cl)cc2)n1` (stereo not drawn), the inhibition was 8.61%.

Regarding `O=C(NCCCCN1CCC(c2ccc3c(c2OCCOCCO)CCCC3)CC1)c1ccc(-c2ccc(C(F)(F)F)cc2)cc1`, the inhibition was 2.47%.

Regarding `Fc1ccc2[nH]c(-c3ccc(-c4cccc(CN5CCC(CCN6CCCCC6)CC5)c4)cc3)nc2c1`, the inhibition came out at 1.77%.

As to `Cc1ccccc1N1CCN(c2ncc(C(=O)NC3CC3)cc2Cl)CC1`, the inhibition was found to be 6.74%.

Turning to `CCC(CC)CN1C(=O)C(C)(c2ccccc2)N=C1N` (stereo not drawn), the inhibition is -0.03%.

`CN1CCCN(c2ccnc3cc4c(cc23)N(C(=O)c2ccccc2Cl)CC4)CC1`: the inhibition was found to be 0.96%.

Consider `COc1cc(Cc2cnc(N)nc2N)cc(OCCCc2cc(OCc3ccccc3)no2)c1OC`, for which the inhibition amounted to 8.52%.

Consider `COc1ccc(OC(C)CNC(=O)c2cc([N+](=O)[O-])ccc2-c2ccc(OC)cc2)cc1` (stereo not drawn), for which the inhibition is -1.79%.

For `CCOC(=O)c1c(NC(=O)c2ccccc2)sc2c(O)c(CNC3CCCCC3)ccc12`, the inhibition was -0.58%.

For the compound `CCCCCCn1c2c(c(=N)c3c1CCC3)CCCC2`, the inhibition was 77.5%.

On to `CC1CCCC(Nc2noc(-c3sccc3Br)n2)C1` (stereo not drawn), for which the inhibition is 0.6%.

Consider `COc1cccc2cc(C(=O)N[C@@H](CC(C)C)C(=O)N[C@H](C=NNC(=O)OC(C)(C)C)CC(C)C)oc12`, for which the inhibition came to 1.47%.

With `COC(=O)C(c1ccc(NC(=O)[C@H](CC(C)C)NC(=O)OC(C)(C)C)cc1)c1ccc(NC(=O)[C@H](CC(C)C)NC(=O)OC(C)(C)C)cc1`, the inhibition worked out at 0.91%.

Turning to `O=C(NCc1cccc(Cl)c1)c1ccc(CNC2CCN(Cc3ccccc3)CC2)cc1`, the inhibition was -0.25%.

Turning to `Nc1c2ccccc2nc2cc(C(F)(F)F)ccc12`, the inhibition was 5.91%.

`COc1ccc2nc(SC(C)C(=O)c3c[nH]c4ccccc34)[nH]c2c1` (stereo not drawn): the inhibition came out at 0.87%.

On to `COc1ccc(CN(C)Cc2ccc(NC(=O)c3cccc4c(=O)c5cccc(C)c5[nH]c34)cc2)cc1OC`, for which the inhibition came to 11.6%.

As for `O=C(NCCc1ccc(Cl)c(Cl)c1)[C@@H]1CCCN1C(=O)c1ccc(O)c(-c2ccc(Cl)c(Cl)c2)c1`, the inhibition is -0.69%.

Regarding `CC(=O)CCc1ccc(OCCN(Cc2ccccc2C(F)(F)F)c2ccc(C#N)c(C(F)(F)F)c2)cc1`, the inhibition was found to be 4.24%.

Take `CN1CCN(c2ccnc3ccc(NC(=O)Nc4ccc(-c5ccncc5)c(C(F)(F)F)c4)cc23)CC1`: the inhibition was 9.91%.

With `COc1ccc(C2CC(c3cccs3)=NN2C(=O)c2ccco2)cc1OC` (stereo not drawn), the inhibition amounted to 4.8%.

`COc1cc2nc(NCC3CCN(c4nc(N)c5cc(OC)c(OC)cc5n4)CC3)nc(N)c2cc1OC`: the inhibition was 2.73%.

In the case of `CCOc1cc(C(=O)NC2CCN(Cc3ccccc3)CC2)ccc1-c1nc2cc(Cl)c(Cl)cc2[nH]1`, the inhibition was determined as 5.07%.

In the case of `COc1cc2nc(N(C)Cc3cc4c(Cl)cccc4s3)nc(N)c2cc1OC`, the inhibition is -1.7%.

For the compound `CC(=O)Nc1ccc(S(=O)(=O)Nc2ccc(Nc3nc(C)cc(N4CCCCC4)n3)cc2)cc1`, the inhibition is 5.79%.

For the compound `Cc1cccc(C)c1OC(=O)C(C)C(O)C1(Sc2ccccc2)CCN(C)CC1` (stereo not drawn), the inhibition was 3.78%.

In the case of `COc1ccc(NC(=O)CCNc2cc(C)nc(NCCOc3ccccc3)n2)cc1`, the inhibition was determined as 2.64%.

Turning to `CNC(=O)c1cncc(/C=C/c2ccccc2S(N)(=O)=O)c1`, the inhibition stood at 4.59%.

With `N#CC(NC(=O)C=Cc1ccccc1)c1ccccc1` (stereo not drawn), the inhibition is -2.81%.

On to `COc1ccc2ncc(F)c(CCN3CCC(NCc4ccc5c(c4)CCO5)CC3)c2n1`, for which the inhibition amounted to 21.4%.

With `O=C(N[C@H]1CCN(Cc2ccc(OCCN3CCNCC3)c(Cl)c2)C1)c1ccc(Cl)c(Cl)c1`, the inhibition is -3.15%.

`CCOC(=O)c1ccc(NC(=O)Nc2ccc(-c3ccc(-c4nc5ccccc5[nH]4)cc3)cc2)cc1`: the inhibition worked out at 3.36%.

Turning to `CC(C)C(=O)ONC1=NC(C)(C)N(OCCCOc2cc(Cl)c(Cl)cc2Cl)C(NOC(=O)C(C)C)=N1`, the inhibition was 1.64%.

With `COC(=O)c1cc(C(O)CNC(C)CCCc2ccccc2)ccc1O` (stereo not drawn), the inhibition was -0.05%.

The next experiment deals with Glucose transporter (Leishmania mexicana) (UniProt O61059). Nature of the experiment: ST_JUDE_LEISH: Cytotoxicity at 2uM final concentration against transgenic Leishmania Mexicana promastigotes LmGT2 that are glucose transport deficient and complemented with the L. Mexicana glucose transporter 2. Activity is measured by DNA content using SYBR green in vitro. It counts as functional.
On to `Cc1cc(=O)[nH]c(-n2nc(C)cc2NC(=O)C2(c3ccc(Cl)cc3)CCCC2)n1`, for which the inhibition was 53.5%.

On to `COc1ccc(CN(C)CCCc2ccc(NC(=O)c3cc4ccccc4[nH]3)cc2)cc1OC`, for which the inhibition amounted to 0.23%.

Consider `CC(C)COc1ccc(Cl)cc1Cc1nc(-c2nc3cccc(CN4CCN(C)CC4)c3[nH]2)cs1`, for which the inhibition is 0.67%.

As to `Cc1cc(-c2ccc3occ(CCN)c3c2)cnc1N`, the inhibition is 1.13%.

For the compound `N=c1n(CCN2CCCC2)c2ccccc2n1CC(O)c1ccc(Cl)c(Cl)c1` (stereo not drawn), the inhibition was 9.08%.

In the case of `Cc1cc(N(C)C2CCN(C)C2)nc(Nc2ccc(Cl)cc2)n1` (stereo not drawn), the inhibition turned out to be 4.14%.

As for `O=C(NCCCCN1CCC(c2ccc3c(c2OCCOCCO)CCCC3)CC1)c1ccc(-c2ccc(C(F)(F)F)cc2)cc1`, the inhibition was found to be 0.76%.

Take `Fc1ccc2[nH]c(-c3ccc(-c4cccc(CN5CCC(CCN6CCCCC6)CC5)c4)cc3)nc2c1`: the inhibition was 0.37%.

As for `Cc1ccccc1N1CCN(c2ncc(C(=O)NC3CC3)cc2Cl)CC1`, the inhibition stood at 5.71%.

`CCC(CC)CN1C(=O)C(C)(c2ccccc2)N=C1N` (stereo not drawn): the inhibition is -1.23%.

On to `CN1CCCN(c2ccnc3cc4c(cc23)N(C(=O)c2ccccc2Cl)CC4)CC1`, for which the inhibition was -0.18%.

As to `COc1cc(Cc2cnc(N)nc2N)cc(OCCCc2cc(OCc3ccccc3)no2)c1OC`, the inhibition was determined as 8.73%.

For the compound `COc1ccc(OC(C)CNC(=O)c2cc([N+](=O)[O-])ccc2-c2ccc(OC)cc2)cc1` (stereo not drawn), the inhibition is -4.55%.

With `CCOC(=O)c1c(NC(=O)c2ccccc2)sc2c(O)c(CNC3CCCCC3)ccc12`, the inhibition was -0.44%.

For the compound `CCCCCCn1c2c(c(=N)c3c1CCC3)CCCC2`, the inhibition came out at 66.2%.

Take `CC1CCCC(Nc2noc(-c3sccc3Br)n2)C1` (stereo not drawn): the inhibition was -2.55%.

With `COc1cccc2cc(C(=O)N[C@@H](CC(C)C)C(=O)N[C@H](C=NNC(=O)OC(C)(C)C)CC(C)C)oc12`, the inhibition was 0.48%.

On to `COC(=O)C(c1ccc(NC(=O)[C@H](CC(C)C)NC(=O)OC(C)(C)C)cc1)c1ccc(NC(=O)[C@H](CC(C)C)NC(=O)OC(C)(C)C)cc1`, for which the inhibition stood at 0.27%.

As for `O=C(NCc1cccc(Cl)c1)c1ccc(CNC2CCN(Cc3ccccc3)CC2)cc1`, the inhibition was 2.18%.

Regarding `Nc1c2ccccc2nc2cc(C(F)(F)F)ccc12`, the inhibition came out at 1.3%.

With `COc1ccc2nc(SC(C)C(=O)c3c[nH]c4ccccc34)[nH]c2c1` (stereo not drawn), the inhibition was 2.35%.

For `COc1ccc(CN(C)Cc2ccc(NC(=O)c3cccc4c(=O)c5cccc(C)c5[nH]c34)cc2)cc1OC`, the inhibition turned out to be 0.44%.

Consider `O=C(NCCc1ccc(Cl)c(Cl)c1)[C@@H]1CCCN1C(=O)c1ccc(O)c(-c2ccc(Cl)c(Cl)c2)c1`, for which the inhibition was -1.51%.

As to `CC(=O)CCc1ccc(OCCN(Cc2ccccc2C(F)(F)F)c2ccc(C#N)c(C(F)(F)F)c2)cc1`, the inhibition is 2.73%.

In the case of `CN1CCN(c2ccnc3ccc(NC(=O)Nc4ccc(-c5ccncc5)c(C(F)(F)F)c4)cc23)CC1`, the inhibition came out at 10.6%.

On to `COc1ccc(C2CC(c3cccs3)=NN2C(=O)c2ccco2)cc1OC` (stereo not drawn), for which the inhibition was found to be 4.31%.

For the compound `COc1cc2nc(NCC3CCN(c4nc(N)c5cc(OC)c(OC)cc5n4)CC3)nc(N)c2cc1OC`, the inhibition is 3.28%.

For the compound `CCOc1cc(C(=O)NC2CCN(Cc3ccccc3)CC2)ccc1-c1nc2cc(Cl)c(Cl)cc2[nH]1`, the inhibition was -0.27%.

As to `COc1cc2nc(N(C)Cc3cc4c(Cl)cccc4s3)nc(N)c2cc1OC`, the inhibition was -3.11%.

As for `CC(=O)Nc1ccc(S(=O)(=O)Nc2ccc(Nc3nc(C)cc(N4CCCCC4)n3)cc2)cc1`, the inhibition was determined as 5.54%.

Consider `Cc1cccc(C)c1OC(=O)C(C)C(O)C1(Sc2ccccc2)CCN(C)CC1` (stereo not drawn), for which the inhibition came to 3.85%.

In the case of `COc1ccc(NC(=O)CCNc2cc(C)nc(NCCOc3ccccc3)n2)cc1`, the inhibition was determined as 1.92%.

Take `CNC(=O)c1cncc(/C=C/c2ccccc2S(N)(=O)=O)c1`: the inhibition is -0.59%.

`N#CC(NC(=O)C=Cc1ccccc1)c1ccccc1` (stereo not drawn): the inhibition was -0.2%.

Regarding `COc1ccc2ncc(F)c(CCN3CCC(NCc4ccc5c(c4)CCO5)CC3)c2n1`, the inhibition was determined as 20.6%.

For the compound `O=C(N[C@H]1CCN(Cc2ccc(OCCN3CCNCC3)c(Cl)c2)C1)c1ccc(Cl)c(Cl)c1`, the inhibition was -2.23%.

With `CCOC(=O)c1ccc(NC(=O)Nc2ccc(-c3ccc(-c4nc5ccccc5[nH]4)cc3)cc2)cc1`, the inhibition was 3.8%.

Consider `CC(C)C(=O)ONC1=NC(C)(C)N(OCCCOc2cc(Cl)c(Cl)cc2Cl)C(NOC(=O)C(C)C)=N1`, for which the inhibition is -0.44%.

Consider `COC(=O)c1cc(C(O)CNC(C)CCCc2ccccc2)ccc1O` (stereo not drawn), for which the inhibition is -0.85%.

(Values after ChEMBL document CHEMBL3433997, “St. Jude Leishmania screening dataset” (2016).)
